Screening results as filed in PubChem.
Only some compounds are listed: those with a hit (about 2.3% of all), similar ones and a draw of the others.
GLD-1 RNA inh = GLD-1/TGE RNA complex disruptors, primary screen, biochemical, fluorescence polarization; inhibition, % at 5.96 µM; AID 2280, 2010; purified GLD-1 + fluorescein TGE RNA; hit rate 0.44% among 320,000;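 active = percent inhibition above a per-plate cutoff, the plate mean of test compounds plus 3 SD, cut at about 30% in these data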;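 also: 0% = DMSO wells with GLD-1 and probe and 100% = wells lacking GLD-1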
Mcl1 Noxa PPI = Mcl-1/Noxa binding inhibitors, primary screen, biochemical, TR-FRET, 1536-well; Induced myeloid leukemia cell differentiation protein Mcl-1 (Homo sapiens), Q07820; TR-FRET Mcl-1/Noxa peptide binding, 2 h; inhibition, % at 21.7 µM; hit rate 1.5% among 220,000; AID 1022, 2008;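 active = compounds that cut the protein-peptide binding signal by more than 50% relative to plate controls in a single-dose test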;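 also: His-tagged Mcl-1 with rhodamine Noxa BH3 peptide and terbium anti-His antibody; 0% = Mcl-1 plus Noxa peptide wells and 100% = peptide-only wells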
Target sequence (Q07820 whole entry, looked up): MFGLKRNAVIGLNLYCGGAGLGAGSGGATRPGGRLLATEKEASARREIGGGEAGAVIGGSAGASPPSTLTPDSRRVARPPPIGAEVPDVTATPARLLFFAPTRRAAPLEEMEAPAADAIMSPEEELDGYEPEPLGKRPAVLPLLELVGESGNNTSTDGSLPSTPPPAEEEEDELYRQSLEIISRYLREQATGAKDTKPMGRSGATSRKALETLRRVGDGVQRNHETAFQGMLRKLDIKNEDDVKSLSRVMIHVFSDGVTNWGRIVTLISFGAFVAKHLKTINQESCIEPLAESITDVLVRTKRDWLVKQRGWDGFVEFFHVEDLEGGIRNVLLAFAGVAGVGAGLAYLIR
Mcl1 Bid PPI = Mcl-1/Bid binding inhibitors, primary screen, biochemical, TR-FRET, 1536-well; Induced myeloid leukemia cell differentiation protein Mcl-1 (Homo sapiens), Q07820; inhibition, % at 21.7 µM; hit rate 0.97% among 220,000; TR-FRET Mcl-1/Bid-Dy647 peptide binding;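 active = compounds that cut the binding signal by more than half at the single screening dose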;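 also: His-tagged Mcl-1 with europium anti-His antibody binding Bid BH3 peptide; 0% = Mcl-1 plus peptide wells and 100% = peptide-only wells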
Bcl-xL primary = inhibitors of human Bcl-xL, primary screen, biochemical, fluorescence polarization, HTS; GST-Bcl-xL / FITC-Bim BH3 peptide fluorescence polarization; hit rate 0.7% among 320,000; inhibition, % at 10.9 µM;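 active = inhibition above the mean of all tested compounds plus 3 SD, cutoff set per campaign, cut at about 30% in these data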;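 also: 0% = DMSO wells and 100% = unlabeled Bim-BH3 peptide competitor; inhibitors lower millipolarization by displacing the labeled peptide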
Target sequence (Q07817 whole entry, looked up): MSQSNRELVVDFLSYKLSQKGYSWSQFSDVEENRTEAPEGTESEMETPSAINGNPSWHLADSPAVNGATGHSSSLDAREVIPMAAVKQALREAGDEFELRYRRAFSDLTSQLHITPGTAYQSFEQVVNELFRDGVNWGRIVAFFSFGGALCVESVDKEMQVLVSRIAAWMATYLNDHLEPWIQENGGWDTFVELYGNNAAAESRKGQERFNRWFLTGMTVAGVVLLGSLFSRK
MCL1-BIM inh = inhibitors of MCL1 binding to BIM-BH3, primary screen, biochemical, fluorescence polarization | Induced myeloid leukemia cell differentiation protein Mcl-1 (Homo sapiens), Q07820 | inhibition, % at 10.9 µM | GST-MCL1 / FITC-Bim-BH3 fluorescence polarization | hit rate 0.68% among 320,000 | AID 2057, 2009;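 active = inhibition above the mean inhibition of all tested compounds plus 3 SD, set per campaign, cut at about 40% in these data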;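 also: 0% = DMSO wells and 100% = unlabeled Bim-BH3 peptide control; higher means more loss of mP so more displacement of Bim peptide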
Mcl-1 Bim block = inhibitors of Bim peptide binding to Mcl-1, primary screen, biochemical, bead-based flow cytometry, multiplex. Bim peptide-Mcl-1 binding. inhibition, % at 10 µM. hit rate 0.1% among 190,000. AID 1009, 2008; in the data active = inhibition above about 40%;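 also: 0% = no compound tracer wells and 100% = peptide blocker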
The depositor's hits bear a star; . = not tested or not shown.

SMILES | GLD-1 RNA inh | Mcl1 Noxa PPI | Mcl1 Bid PPI | Bcl-xL primary | MCL1-BIM inh | Mcl-1 Bim block
CCN(CC)S(=O)(=O)c1ccc(C(=O)OC2CCCCC2CN(C)C)cc1 (centres undefined) | 8 | -4 | 51* | -2 | 2 | -3
NC(=O)c1c(N)sc2c1CCCCC2 | 5 | -4 | -99 | 12 | 10 | -5
CCCCCCCCCCCCCCCCn1cc[n+](CC(C)=O)c1 | . | 42 | 59* | . | . | -1
Cc1ccc(-c2cc(C(=O)OCC(=O)N(C)C3CCS(=O)(=O)C3)c3ccccc3n2)c(C)c1 (centres undefined) | 3 | 12 | -7 | -10 | -5 | -2
COc1ccc(-c2cnc(N)nc2-c2ccc(OCc3ccccc3)cc2O)cc1 | 5 | 9 | -5 | 4 | 2 | .
O=S(=O)(Nc1ccc(N=Nc2ccc(O)c3ccccc23)cc1)c1ccccc1 | 4 | 59* | -29 | 2 | 3 | 1
CCS(=O)(=O)N1CCN(c2ccc(C(=O)N3CCOCC3)cc2[N+](=O)[O-])CC1 | -6 | 16 | 17 | -3 | -3 | .
CCOC(=O)C1CCN(C(=O)COC(=O)Cc2ccc(Cl)cc2)CC1 | -3 | . | . | 4 | 8 | .
COc1ccc2c(c1)OC[C@H]1[C@H]2N2C(=O)c3cc(F)ccc3NC(=O)[C@@]2(C)[C@H]1c1ccccc1 | 2 | . | . | . | . | .
N#Cc1c(-c2ccco2)cc(-c2ccc(F)cc2)nc1N | -9 | 65* | 5 | -6 | -10 | 0
COC(=O)c1cc(OC)c(OC)cc1NCC(=O)Nc1ccc(C)cc1 | 5 | 16 | 81* | 3 | 23 | -4
COc1ccc(-c2nn(-c3ccccc3)cc2/C=C(/C#N)C(N)=O)cc1[N+](=O)[O-] | 2 | 28 | 65* | 2 | 9 | -1
COc1ccc(C(=O)Nc2nc3ccc4nc(C)sc4c3s2)cc1 | 2 | 53* | 13 | -7 | -15 | 2
COc1ccc(NC(=O)Nc2cccc3c2O[C@H](CN(C)C(=O)Nc2c(C)noc2C)[C@@H](C)CN([C@H](C)CO)C3=O)cc1 | 2 | . | . | . | . | .
CC1(C)Cc2ccccc2C(NNC(=O)c2cccnc2)=N1 | 0 | 17 | -3 | 5 | 7 | 0
N#Cc1c(NC(=O)c2cccc(S(=O)(=O)Nc3ccc(C(=O)O)cc3)c2)sc2c1CCCC2 | -6 | 77* | 1 | 15 | 19 | .
C=CCc1ccccc1OCCNCCCOC | -2 | 18 | 84* | 4 | 3 | 0
COc1cc(NC(=O)c2cc3c(C)nc4ccccc4c3o2)cc(OC)c1OC | -3 | 56* | -20 | 0 | 3 | -1
Cc1ccc(O)c(NC2=C(Cl)C(=O)N(Cc3ccccc3)C2=O)c1 | . | 88* | 56* | . | . | 33
COC(=O)C1=C(C)OC(N)=C(C#N)C1c1ccco1 (centres undefined) | -3 | -1 | -21 | 5 | 9 | -1
O=C(c1ccccc1)c1cccc[n+]1[O-] | 3 | . | . | 6 | 0 | .
CCOC(=O)Cc1nnc(Nc2cccc(C)c2)c2ccccc12 | 3 | -26 | 64* | 4 | -1 | -5
COc1ccccc1P(=O)(Cc1ccccc1[N+](=O)[O-])c1ccccc1 (centres undefined) | 5 | . | . | -2 | -4 | .
CCCn1cc(CN2CCC(n3nccc3NC(=O)CCOc3ccccc3)CC2)c(C)n1 | 3 | . | . | 4 | 3 | .
CN(CC(=O)Nc1cccc(C#N)c1)Cc1ccc(Cl)cc1 | 3 | 5 | 86* | -2 | -3 | 0
SMILES | GLD-1 RNA inh | Mcl1 Noxa PPI | Mcl1 Bid PPI | Bcl-xL primary | MCL1-BIM inh | Mcl-1 Bim block
COCCCn1c(=N)c(C(N)=S)cc2c(=O)n3cccc(C)c3nc21 | -1 | . | . | 34* | 27 | .
O=C(O)c1cccc(N/N=C/c2ccc(OC(F)(F)F)cc2)c1 | -5 | . | . | 5 | -16 | .
C#CCOCCOCCOCCNc1nc(N2CCN(C(=O)[C@H]([C@@H](C)CC)n3cc(CCCN=C(N)N)nn3)CC2)nc(N2CCN(C(=O)[C@H](CCCCN)n3cc(CCCC)nn3)CC2)n1 | 5 | 32 | 7 | 3 | 5 | -2
CCN(C1CCCCC1)S(=O)(=O)c1cc2c3c(c1)CCN3C(=O)CC2 | 5 | . | . | 6 | 4 | .
CC(C)(C)c1cc(-c2csc(Nc3ccccc3)[n+]2Cc2ccc(C(=O)O)cc2)cc(C(C)(C)C)c1O | 8 | 92* | 88* | 5 | -2 | .
O=C(Nc1cccc(-c2ccc3nncn3n2)c1)c1ccco1 | 0 | -6 | -9 | 6 | -3 | 41*
CCc1nnc(NS(=O)(=O)c2ccc(NC(=S)NC(=O)/C=C/c3ccc(F)cc3)cc2)s1 | 0 | 61* | -31 | 12 | 12 | -5
O=C(Cc1ccccc1)NCC(=O)N/N=C/c1cccnc1 | -1 | 27 | -26 | 3 | 4 | .
c1ccc(-n2cnc3ccccc32)nc1 | -4 | . | . | 0 | -1 | .
CN(C)CCCOc1cccc(Oc2ccccc2)c1 | 5 | 25 | 52* | 4 | 1 | -3
O=C(Nc1ccc(CN2CCOCC2)cc1)c1ccc(-c2cccc(Cl)c2)o1 | 1 | -8 | -30 | 6 | 4 | -3
COc1ccc2nc(NNC(=O)c3cc(=O)c4ccccc4o3)sc2c1 | 1 | 72* | -47 | -4 | 12 | 5
CCOC(=O)c1c(NS(=O)(=O)Cc2ccccc2)sc2c1CCCC2 | 0 | 30 | 8 | 8 | 9 | 0
Cc1ccc(S(=O)(=O)N2CCCC2)cc1C(=O)NCC(C)(C)N1CCOCC1 | 0 | . | . | -3 | -1 | .
Clc1ccc(Cn2cnc3ccccc32)cc1 | -2 | -2 | -12 | 5 | -1 | 1
COc1cccc(Nc2ncnc3onc(-c4ccccc4OC)c23)c1 | 2 | . | . | 4 | 2 | .
CCOC(=O)N1CCN(C(=O)CSc2ccc3nnc(CCNC(=O)c4ccc(OC)cc4)n3n2)CC1 | 7 | 2 | 89* | 6 | 4 | -2
Cc1nn(CC(=O)Nc2ccc3c(c2)nc(CCN2CCCCC2)n3C)c(=O)c2ccccc12 | 3 | 20 | -20 | 1 | 3 | -3
COc1cc2[nH]c3c(N4CCN(c5ccccn5)CC4)ncnc3c2cc1OC | 8 | 64* | -16 | -2 | -15 | 4
C=CCn1c(C)cc(C2=NNC(=NC(C)(C)C)SC2)c1C | -1 | 29 | 21 | 4 | 9 | -6
O=C(NCCc1ccncc1)Nc1cccc(Cl)c1 | 6 | -10 | -16 | -1 | -8 | 5
CN(C)C(=O)COc1ccc(S(=O)(=O)c2ccc(OCC(=O)N(C)C)cc2)cc1 | 7 | . | . | -3 | -5 | .
O=[N+]([O-])c1ccc2nc(SCc3cn4ccccc4n3)[nH]c2c1 | -3 | -4 | -55 | 1 | -6 | -5
